Test results published in PubChem BioAssay AID620 (Sanford-Burnham Center for Chemical Genomics, 2007).
About 360 (0.41%) of roughly 87,000 compounds were called active. The full list was thinned out, with actives kept by preference. Values without a mark were called inactive. No stated cut-off is given here; in the data, active means cytotoxicity above about 50%; inactive means the rest.

Test: HT1080 cell viability loss – fluorescence readout (AID 620);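 further: cells exposed to compound overnight then 4 h with Alamar Blue; 0% = vehicle DMSO and 100% = killing control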
Settings: at 10 µM, stronger effect = higher value

| Compound | cytotoxicity |
| --- | --- |
| Cn1ncc(N=Cc2ccc([N+](=O)[O-])cc2)c1C(=O)N1CCOCC1 | -3.9% |
| Cc1cccn2c(=O)c3cc(C(=O)NC4CCCC4)c(=N)n(C4CCCC4)c3nc12 | 75% (active) |
| O=c1[nH]c2ccccc2nc1N1CCOCC1 | -5% |
| C[N+]1(CC(=O)Nc2ccc(F)cc2)CCN(C(=O)c2ccco2)CC1 | 15.7% |
| COc1ccc(C(=O)n2c(-c3ccco3)nc3ccccc32)cc1 | 56.2% (active) |
| CNc1cc(C)nc(-n2nc(C)cc2C)n1 | 2.1% |
| COc1cccc(CNC(=O)c2cc3ccccn3n2)c1 | 0% |
| CNC(=O)CSc1nc2nc(C)cc(C)n2n1 | 16.5% |
| CCc1c(C)nc2ncnn2c1NCCc1ccccc1 | -9.2% |
| CCCCCCN(C(=O)CCCCCN1C(=O)NC(c2ccc([N+](=O)[O-])cc2)C(C(=O)OCc2ccccc2)=C1C)C(C(=O)NCCCC)c1ccc(OCC(=O)OC)c(C(=O)OC)c1 (centres undefined) | -7.3% |
| COc1ccccc1NC(=O)N(Cc1ccco1)Cc1cc2cccc(C)c2[nH]c1=O | -8% |
| CC(C)CC(C(=O)NC1CCCC1)N(Cc1cccs1)C(=O)c1snc(C(N)=O)c1N (centres undefined) | -7.5% |
| COc1cc(C(=O)N2CCN(c3cc(Cl)ccc3Cl)CC2)cc(OC)c1OC | 66% (active) |
| CCOc1ccccc1C(=O)N1CCOCC1 | -16.5% |
| O=C(NCCCN1CCCC1=O)c1cccs1 | 1.9% |
| Cc1cc(NC(=O)Nc2cc(C)nn2-c2ccccc2)n(-c2ccccc2)n1 | 4.3% |
| Cc1csc(NC(=O)c2cc3c(s2)CCCCC3)n1 | -7.3% |
| O=C(Nc1cccc(-c2nc3ccccc3o2)c1)c1ccc(N2C(=O)C3C4C=CC(C4)C3C2=O)cc1 (centres undefined) | 21.5% |
| CCN(CC)c1ccc(NC(=O)c2c(OC)cccc2OC)c(C)c1 | -1.4% |
| Cc1ccccc1-c1nc(CN2CCCC(C(=O)NCc3cccnc3)C2)c(C)o1 (centres undefined) | -7.7% |
| CCOC(=O)C(C)Oc1cccc2c(=O)n(CC(=O)NCc3ccco3)ccc12 (centres undefined) | 65.3% (active) |
| Cc1ccc2c(c1)c(=O)c1c3n2CCN(C(=O)CCl)C3CC1 (centres undefined) | 102% (active) |
| CC1=CC(C)(C)N(S(=O)(=O)c2ccc(F)cc2)c2ccccc21 | 34.7% |
| COC(=O)CSc1nnc(CNS(=O)(=O)c2ccc(C)cc2)n1C | 6.8% |
| O=S(=O)(Nc1ccc(-c2nc3cccnc3s2)cc1)c1cccs1 | -6.8% |

| Compound | cytotoxicity |
| --- | --- |
| CCCCOc1ccc(S(=O)(=O)Nc2cc(OC)ccc2OC)cc1 | 4.8% |
| Cc1onc(-c2c(F)cccc2Cl)c1C(=O)OCn1nnc2ccccc2c1=O | -0.3% |
| CO/N=C/C(=N\Nc1ccc(OC)cc1)C(=O)c1ccc(OC)cc1 | 11.7% |
| Cc1ccc(-n2c(C)nc3c(cnn3-c3ccc(F)cc3)c2=O)cc1 | -1.6% |
| COc1ccccc1-n1cnc2cc(NCc3ccco3)ccc21 | 59.5% (active) |
| CCOC(=O)C1=C(C)N(CCCC(=O)O)C(=O)NC1c1ccccc1OC(=O)c1cccs1 (centres undefined) | -19.7% |
| O=C1C2ON(c3ccc(Br)cc3)C(c3cccnc3)C2C(=O)N1C1CCCCC1 (centres undefined) | 1.2% |
| CCNc1ccc(S(=O)(=O)C(F)(F)F)cc1NC(=O)C12CCC(CC1)C2 | 0.9% |
| CCN(CC)c1ccc(NC(=O)c2cccc(OC)c2)c(C)c1 | 16.9% |
| Cc1cc(=O)[nH]c(N2CCc3ccccc3C2)n1 | 1.4% |
| CCOc1ccc(N(CC(=O)Nc2ccccc2C)S(=O)(=O)c2c(C)noc2C)cc1 | 54.9% (active) |
| COc1cc(C2C(C#N)=C(N)Oc3cc(O)ccc32)cc(OC)c1OC (centres undefined) | 64.7% (active) |
| O=C(CSCc1ccccc1)Nc1ccc(Cl)cn1 | 20.2% |
| CC(C)OC(=O)c1cccnc1SCc1cc(=O)n2ccccc2n1 | -0.4% |
| CC(=O)c1c(C)[nH]c(C(=O)N2CCN(c3ccc(F)cc3)CC2)c1C | -1.4% |
| O=C(O)CSCCc1ccccn1 | 8.2% |
| CN(C)c1nc(NS(=O)(=O)c2ccc(Cl)cc2)nc(N(C)C)n1 | 35.3% |
| O=C(CN1CCN(c2ccccn2)CC1)N1c2ccccc2Sc2ccc(C(F)(F)F)cc21 | 6.6% |
| O=S(=O)(c1ccc(Cl)cc1)N1c2ccccc2Oc2nc3ccccc3nc21 | 3.8% |
| CN(C)CC(=O)c1c[nH]c2ccccc12 | -5.2% |
| C=CCn1cc(C(=O)OC)c(=O)c2cc(S(=O)(=O)N3CCC(C)CC3)ccc21 | 6.1% |
| CCN(CC)S(=O)(=O)c1ccc(Br)c(OC)c1 | -1.2% |
| O=C(Nc1nc(-c2cc(Cl)sc2Cl)cs1)c1cccs1 | -0.1% |
| CCn1c(CC(=O)Nc2ccccc2)nnc1SCC(=O)Nc1ccccc1C(=O)OC | 0.7% |
